Experimental data from the supplement of paper PMC8728848.
This is one part of a sample in which the strongest signals are shown more often than they occur.

Tests used:
Test in all cases: glycan array binding signal (z-score within array); higher = stronger binding
Details in all cases: glycan notation: IUPAC condensed, linker removed
[1] = biological target: Fuc(a1-2)Gal(b1-3)GalNAc(a1-3)[Fuc(a1-2)]Gal(b1-4)GlcNAc
Summary of the method: (§1)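 The Consortium for Functional Glycomics database supplied 3228 glycan arrays, of which those lacking an available protein sequence were dropped. The binding signal, a within-array Z-score, was averaged across arrays of the same protein sequence and across linkers. Negative scores can be read as non-binding.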

[2] = biological target: Fuc(a1-2)Gal(b1-4)GlcNAc(b1-2)Man(a1-3)[Fuc(a1-2)Gal(b1-4)GlcNAc(b1-2)Man(a1-6)]Man(b1-4)GlcNAc(b1-4)GlcNAc
Summary of the method: as §1

[3] = biological target: Fuc(a1-2)Gal(b1-4)GlcNAc(b1-2)Man(a1-3)[Fuc(a1-2)Gal(b1-4)GlcNAc(b1-2)Man(a1-6)]Man(b1-4)GlcNAc(b1-4)[Fuc(a1-6)]GlcNAc
Summary of the method: as §1

[4] = biological target: Fuc(a1-2)Gal(b1-4)GlcNAc(b1-6)GalNAc
Summary of the method: as §1

[5] = biological target: Fuc(a1-2)Gal6S(b1-3)GlcNAc6S
Summary of the method: as §1

[6] = biological target: Fuc(a1-2)Gal6S(b1-4)Glc6S
Summary of the method: as §1

[7] = biological target: Fuc(a1-2)[Gal(a1-3)]Gal(b1-3)GlcNAc(b1-2)Man(a1-3)[Fuc(a1-2)[Gal(a1-3)]Gal(b1-3)GlcNAc(b1-2)Man(a1-6)]Man(b1-4)GlcNAc(b1-4)[Fuc(a1-6)]GlcNAc
Summary of the method: as §1

[8] = biological target: Fuc(a1-2)[Gal(a1-3)]Gal(b1-4)GlcNAc(b1-2)Man(a1-3)[Fuc(a1-2)[Gal(a1-3)]Gal(b1-4)GlcNAc(b1-2)Man(a1-6)]Man(b1-4)GlcNAc(b1-4)[Fuc(a1-6)]GlcNAc
Summary of the method: as §1

[9] = biological target: Fuc(a1-2)[Gal(a1-3)]Gal(b1-4)[Fuc(a1-3)]GlcNAc
Summary of the method: as §1

[10] = biological target: Fuc(a1-2)[GalNAc(a1-3)]Gal(b1-3)GalNAc(a1-3)[Fuc(a1-2)]Gal(b1-4)GlcNAc
Summary of the method: as §1

[11] = biological target: Fuc(a1-2)[GalNAc(a1-3)]Gal(b1-3)GlcNAc
Summary of the method: as §1

[12] = biological target: Fuc(a1-2)[GalNAc(a1-3)]Gal(b1-3)GlcNAc(b1-2)Man(a1-3)[Fuc(a1-2)[GalNAc(a1-3)]Gal(b1-3)GlcNAc(b1-2)Man(a1-6)]Man(b1-4)GlcNAc(b1-4)[Fuc(a1-6)]GlcNAc
Summary of the method: as §1

[13] = biological target: Fuc(a1-2)[GalNAc(a1-3)]Gal(b1-3)GlcNAc(b1-3)GalNAc
Summary of the method: as §1

[14] = biological target: Fuc(a1-2)[GalNAc(a1-3)]Gal(b1-3)GlcNAc(b1-6)GalNAc
Summary of the method: as §1

[15] = biological target: Fuc(a1-2)[GalNAc(a1-3)]Gal(b1-4)GlcNAc(b1-2)Man(a1-3)[Fuc(a1-2)[GalNAc(a1-3)]Gal(b1-4)GlcNAc(b1-2)Man(a1-6)]Man(b1-4)GlcNAc(b1-4)GlcNAc
Summary of the method: as §1

[16] = biological target: Fuc(a1-2)[GalNAc(a1-3)]Gal(b1-4)GlcNAc(b1-3)GalNAc
Summary of the method: as §1

[17] = biological target: Fuc(a1-2)[GalNAc(b1-3)]Gal
Summary of the method: as §1

[18] = biological target: Fuc(a1-3)GlcNAc
Summary of the method: as §1

[19] = biological target: Fuc(a1-3)[GalNAc(b1-4)]GlcNAc6S
Summary of the method: as §1

[20] = biological target: Fuc(a1-3)[GalNAc3S(b1-4)]GlcNAc
Summary of the method: as §1

[21] = biological target: Fuc(b1-3)GlcNAc
Summary of the method: as §1

[22] = biological target: Gal(a1-3)Gal(b1-4)GlcNAc(b1-3)GalNAc
Summary of the method: as §1

[23] = biological target: Gal(b1-3)GalNAc(a1-3)[Fuc(a1-2)]Gal(b1-4)Glc
Summary of the method: as §1

[24] = biological target: Gal(b1-3)GlcNAc(b1-2)Man(a1-3)[Gal(b1-3)GlcNAc(b1-2)Man(a1-6)]Man(b1-4)GlcNAc(b1-4)[Fuc(a1-6)]GlcNAc
Summary of the method: as §1

[25] = biological target: Gal(b1-4)GalNAc(a1-3)[Fuc(a1-2)]Gal(b1-4)GlcNAc
Summary of the method: as §1

[26] = biological target: Gal(b1-4)Glc
Summary of the method: as §1

[27] = biological target: Gal(b1-4)GlcNAc(b1-2)Man(a1-3)[Gal(b1-4)GlcNAc(b1-2)][GlcNAc(b1-4)]Man(b1-4)GlcNAc(b1-4)GlcNAc
Summary of the method: as §1

[28] = biological target: Gal(b1-4)GlcNAc(b1-3)Gal(b1-4)[Fuc(a1-3)GlcNAc(b1-6)]Gal(b1-4)Glc
Summary of the method: as §1

[29] = biological target: Gal6S(b1-4)Glc
Summary of the method: as §1

[30] = biological target: Gal6S(b1-4)GlcNAc6S
Summary of the method: as §1

[31] = biological target: GlcA(b1-6)Gal
Summary of the method: as §1

[32] = biological target: GlcNAc(b1-2)Man(a1-3)[GlcNAc(b1-2)Man(a1-6)]Man(b1-4)GlcNAc(b1-4)[Fuc(a1-6)]GlcNAc
Summary of the method: as §1

[33] = biological target: GlcNAc(b1-2)[GlcNAc(b1-4)]Man(a1-3)[GlcNAc(b1-4)][GlcNAc(b1-2)[GlcNAc(b1-6)]Man(a1-6)]Man(b1-4)GlcNAc(b1-4)[Fuc(a1-6)]GlcNAc
Summary of the method: as §1

[34] = biological target: GlcNAc(b1-4)[GlcNAc(b1-6)]GalNAc
Summary of the method: as §1

[35] = biological target: Neu5Ac(a2-3)Gal(b1-4)GlcNAc(b1-2)[Neu5Ac(a2-3)Gal(b1-4)GlcNAc(b1-6)]Man(a1-6)[Neu5Ac(a2-3)Gal(b1-4)GlcNAc(b1-2)Man(a1-3)]Man(b1-4)GlcNAc(b1-4)GlcNAc
Summary of the method: as §1

[36] = biological target: Neu5Ac(a2-3)Gal(b1-4)[Fuc(a1-3)]GlcNAc(b1-3)Gal(b1-4)GlcNAc
Summary of the method: as §1

[37] = biological target: Neu5Ac(a2-3)Gal(b1-4)[Fuc(a1-3)]GlcNAc(b1-3)GalNAc
Summary of the method: as §1

[38] = biological target: Neu5Ac(a2-3)GalNAc(b1-4)GlcNAc
Summary of the method: as §1

[39] = biological target: Neu5Ac(a2-6)Gal(b1-4)GlcNAc(b1-3)Gal(b1-4)[Fuc(a1-3)]GlcNAc(b1-3)Gal(b1-4)[Fuc(a1-3)]GlcNAc
Summary of the method: as §1

[40] = biological target: Neu5Ac(a2-6)Gal(b1-4)GlcNAc(b1-6)[Gal(b1-3)GlcNAc(b1-3)]Gal(b1-4)Glc
Summary of the method: as §1

[41] = biological target: Neu5Ac(a2-6)GlcNAc(b1-4)GlcNAc
Summary of the method: as §1

[42] = biological target: Neu5Ac(a2-8)Neu5Ac(a2-8)Neu5Ac
Summary of the method: as §1

[43] = biological target: Neu5Gc(a2-3)Gal(b1-3)GlcNAc
Summary of the method: as §1

[44] = biological target: Neu5Gc(a2-3)Gal(b1-4)Glc
Summary of the method: as §1

B1: CvGal1 (Crassostrea virginica), A7Y0I5 (protein)
chain: MTYQISKISQPFTSYIPNGLHIGKHLLLRGRVSYGTEAFAINLQQNPEPCNGEVAFHFNPRPGEQQCVRNSFDGGSWMDEERDQPHFPFDEGRSFTLRIEVAEEGFRTYVNGKPYVNFSHRLDLGNVHYLYLTEGAEFYDISYQDRYTLPYKSEIPQQMNVGKAVRIRGASQDNDGFSVNFACDPDNENCAFHFNPRPNEGVVVRNANLGGWGDEERDYEAEFPFHPYNYFDAMFICTDDKYLVHVNDKYFTEFNHRGGVDASSFFNIVGNLDIQDVEYFEPLEDDFVKTIPSGLVKGDVLIFRGFMKPGGDTFSINFMNGYSVEDDIAFHLNPRVGEGQVVMNCCMGGAWGDEEREDIPSPLADREPFEVKVVVKKNKFKVYVNGKKCMKFAARGNLEDIKGVNIKGEAYVYEVKLERKLEDSWEYLPGGFRVGGWVVVQAIPKKGSEGFAINFRTGSDEDSDIAFHFNPRLQENCTIRNSCAGGAWGGEERDQPDFPFEKKDTCEIAIQAQPDRFVTYVNGKRYIEFNHRLPLESITCVELTGRADFFEPKFF
glycan array binding signal (z-score) [1]: 6.13
glycan array binding signal (z-score) [2]: 0.157
glycan array binding signal (z-score) [3]: -0.053
glycan array binding signal (z-score) [4]: -0.258
glycan array binding signal (z-score) [5]: -0.213
glycan array binding signal (z-score) [6]: -0.259
glycan array binding signal (z-score) [7]: 0.478
glycan array binding signal (z-score) [8]: 1.42
glycan array binding signal (z-score) [9]: -0.263
glycan array binding signal (z-score) [10]: 3.63
glycan array binding signal (z-score) [11]: 4.14
glycan array binding signal (z-score) [12]: 4.71
glycan array binding signal (z-score) [13]: 1.75
glycan array binding signal (z-score) [14]: 3.97
glycan array binding signal (z-score) [15]: 6.1
glycan array binding signal (z-score) [16]: 5.16
glycan array binding signal (z-score) [17]: -0.306
glycan array binding signal (z-score) [18]: -0.088
glycan array binding signal (z-score) [19]: -0.215
glycan array binding signal (z-score) [20]: -0.259
glycan array binding signal (z-score) [21]: -0.219
glycan array binding signal (z-score) [22]: -0.197
glycan array binding signal (z-score) [23]: 3.55
glycan array binding signal (z-score) [24]: -0.265
glycan array binding signal (z-score) [25]: 4.11
glycan array binding signal (z-score) [26]: -0.253
glycan array binding signal (z-score) [27]: -0.195
glycan array binding signal (z-score) [28]: -0.264
glycan array binding signal (z-score) [29]: -0.291
glycan array binding signal (z-score) [30]: -0.182
glycan array binding signal (z-score) [31]: -0.259
glycan array binding signal (z-score) [32]: -0.3
glycan array binding signal (z-score) [33]: -0.249
glycan array binding signal (z-score) [34]: -0.23
glycan array binding signal (z-score) [35]: -0.283
glycan array binding signal (z-score) [36]: -0.226
glycan array binding signal (z-score) [37]: -0.166
glycan array binding signal (z-score) [38]: -0.277
glycan array binding signal (z-score) [39]: -0.28
glycan array binding signal (z-score) [40]: -0.245
glycan array binding signal (z-score) [41]: -0.303
glycan array binding signal (z-score) [42]: -0.236
glycan array binding signal (z-score) [43]: -0.239
glycan array binding signal (z-score) [44]: -0.311
